Hit rate of the full screen: of about 4,000 compounds, about 350 (8.8%) were called active.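 Rule for the calls: active = calcium fluorescence ratio at least three times the spread of buffer wells, meaning a non-specific response in parental cells; inactive = the rest.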 This excerpt belongs to a sample that is enriched for actives.
Assay: nonspecific Ca2+ signal without MrgX1 expression – cell-based, Fluo-4 calcium flux, duplicate, agonist mode, counter-screen for MrgX1 agonist project, primary screen (AID 624115)
Details: parental HEK293, Fluo-4 calcium fluorescence (FDSS), at 10 µM; active compounds read high
In the case of `CCCCC(=O)N/N=C/c1c(O)n(CC)c(=S)n(CC)c1=O`, the fluorescence ratio F(max-min)/F0 is reported as 78.9 (active). In the case of `C=CCN1C(=O)C2(C(C(=O)OCC)=C(N)Oc3c2c(=O)oc2ccccc32)c2ccccc21` (stereo not given), the fluorescence ratio F(max-min)/F0 is reported as “inactive”. In the case of `CCCCCn1c(=O)c(C(=O)NCc2ccccc2)c(O)c2ccccc21`, the fluorescence ratio F(max-min)/F0 is reported as “inactive”. In the case of `O=C(CCN1CCCCC1)NCC(=O)Nc1ccc(Br)cc1C(=O)c1ccccc1`, the fluorescence ratio F(max-min)/F0 is reported as “inactive”. In the case of `COc1ccc(S(=O)(=O)NCc2ccc(C(=O)N3CCC4(CC3)OCCO4)cc2)cc1`, the fluorescence ratio F(max-min)/F0 is reported as “inactive”.

Reference: PubChem BioAssay AID624115 (Johns Hopkins Ion Channel Center, 2012)
